# Like-named read-outs stand apart in the source and are kept apart here.
# Columns and labels:
# [1] = system: CHEK1; settings: concentration: 1 μM, replicates: in singlicate; n = 1
# [2] = system: CHEK2; settings: concentration: 1 μM, replicates: in singlicate; n = 1
# [3] = system: CIT; settings: concentration: 1 μM, replicates: in singlicate; n = 1
# [4] = system: CLK1; settings: concentration: 1 μM, replicates: in singlicate; n = 1
# [5] = system: CLK2; settings: concentration: 1 μM, replicates: in singlicate; n = 1
# [6] = system: CLK3; settings: concentration: 1 μM, replicates: in singlicate; n = 1
# [7] = system: CLK4; settings: concentration: 1 μM, replicates: in singlicate; n = 1
# [8] = system: CSF1R-autoinhibited; settings: concentration: 1 μM, replicates: in singlicate; n = 1
# [9] = system: CSF1R; settings: concentration: 1 μM, replicates: in singlicate; n = 1
# [10] = system: CSK; settings: concentration: 1 μM, replicates: in singlicate; n = 1
# [11] = system: CSNK1A1L; settings: concentration: 1 μM, replicates: in singlicate; n = 1
# [12] = system: CSNK1A1; settings: concentration: 1 μM, replicates: in singlicate; n = 1
# [13] = system: CSNK1D; settings: concentration: 1 μM, replicates: in singlicate; n = 1
# [14] = system: CSNK1E; settings: concentration: 1 μM, replicates: in singlicate; n = 1
# [15] = system: CSNK1G1; settings: concentration: 1 μM, replicates: in singlicate; n = 1
# [16] = system: CSNK1G2; settings: concentration: 1 μM, replicates: in singlicate; n = 1
# [17] = system: CSNK1G3; settings: concentration: 1 μM, replicates: in singlicate; n = 1
# [18] = system: CSNK2A1; settings: n = 1
# [19] = system: CSNK2A2; settings: n = 1
# [20] = system: T1, CTK; settings: concentration: 1 μM, replicates: in singlicate; n = 1
# T1 construct: gene MATK
# [21] = concentration: 1 μM, replicates: in singlicate
# 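Note: KINOMEscan kinase panel screen.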
structure (smiles),measurement,setting,value
COc1cc2ncn(-c3cc(OCc4sccc4Cl)c(C(N)=O)s3)c2cc1OC [GSK448459],%Inh,[1],0%
same,%Inh,[2],6%
same,%Inh,[3],27%
same,%Inh,[4],39%
same,%Inh,[5],23%
same,%Inh,[6],2%
same,%Inh,[7],14%
same,%Inh,[8],0%
same,%Inh,[9],18%
same,%Inh,[10],10%
same,%Inh,[11],6%
same,%Inh,[12],0%
same,%Inh,[13],16%
same,%Inh,[14],28%
same,%Inh,[15],4%
same,%Inh,[16],0%
same,%Inh,[17],13%
same,%Inh,[18]; [21],25%
same,%Inh,[19]; [21],34%
same,%Inh,[20],0%
Cc1c2ccc(N(C)c3ccnc(Nc4cccc(S(N)(=O)=O)c4)n3)cc2nn1Cc1ccccc1.Cl.Cl [GW787226],%Inh,[1],0%
same,%Inh,[2],8%
same,%Inh,[3],6%
same,%Inh,[4],0%
same,%Inh,[5],12%
same,%Inh,[6],0%
same,%Inh,[7],0%
same,%Inh,[8],64%
same,%Inh,[9],100%
same,%Inh,[10],9%
same,%Inh,[11],0%
same,%Inh,[12],15%
same,%Inh,[13],0%
same,%Inh,[14],0%
same,%Inh,[15],0%
same,%Inh,[16],0%
same,%Inh,[17],0%
same,%Inh,[18]; [21],0%
same,%Inh,[19]; [21],1%
same,%Inh,[20],26%
O=C(NCCCN1CCOCC1)c1cccc(Nc2nccc(Nc3ccc(Oc4ccccc4)cc3)n2)c1 [GW663929],%Inh,[1],9%
same,%Inh,[2],40%
same,%Inh,[3],9%
same,%Inh,[4],22%
same,%Inh,[5],28%
same,%Inh,[6],0%
same,%Inh,[7],11%
same,%Inh,[8],9%
same,%Inh,[9],33%
same,%Inh,[10],88%
same,%Inh,[11],0%
same,%Inh,[12],0%
same,%Inh,[13],3%
same,%Inh,[14],0%
same,%Inh,[15],18%
same,%Inh,[16],0%
same,%Inh,[17],11%
same,%Inh,[18]; [21],10%
same,%Inh,[19]; [21],21%
same,%Inh,[20],11%
C[C@@H](Oc1cc(-n2cnc3ccc(NC(=O)NC(C)(C)C)cc32)sc1C(N)=O)c1ccccc1Cl [GSK346294],%Inh,[1],10%
same,%Inh,[2],19%
same,%Inh,[3],0%
same,%Inh,[4],18%
same,%Inh,[5],7%
same,%Inh,[6],22%
same,%Inh,[7],40%
same,%Inh,[8],15%
same,%Inh,[9],6%
same,%Inh,[10],1%
same,%Inh,[11],6%
same,%Inh,[12],0%
same,%Inh,[13],3%
same,%Inh,[14],19%
same,%Inh,[15],0%
same,%Inh,[16],0%
same,%Inh,[17],32%
same,%Inh,[18]; [21],2%
same,%Inh,[19]; [21],0%
same,%Inh,[20],0%
NS(=O)(=O)c1cccc(-c2ccc3nccc(-c4cccc(S(N)(=O)=O)c4)c3c2)c1 [GW867253],%Inh,[1],0%
same,%Inh,[2],0%
same,%Inh,[3],0%
same,%Inh,[4],0%
same,%Inh,[5],25%
same,%Inh,[6],0%
same,%Inh,[7],1%
same,%Inh,[8],0%
same,%Inh,[9],0%
same,%Inh,[10],0%
same,%Inh,[11],0%
same,%Inh,[12],0%
same,%Inh,[13],0%
same,%Inh,[14],12%
same,%Inh,[15],0%
same,%Inh,[16],0%
same,%Inh,[17],0%
same,%Inh,[18]; [21],0%
same,%Inh,[19]; [21],22%
same,%Inh,[20],31%
Cc1cccc(-c2nc(-c3ccc(S(C)(=O)=O)cc3)sc2-c2ccncc2)c1,%Inh,[1],0%
same,%Inh,[2],1%
same,%Inh,[3],9%
same,%Inh,[4],0%
same,%Inh,[5],0%
same,%Inh,[6],0%
same,%Inh,[7],11%
same,%Inh,[8],0%
same,%Inh,[9],9%
same,%Inh,[10],8%
same,%Inh,[11],9%
same,%Inh,[12],18%
same,%Inh,[13],16%
same,%Inh,[14],36%
same,%Inh,[15],0%
same,%Inh,[16],20%
same,%Inh,[17],0%
same,%Inh,[18]; [21],0%
same,%Inh,[19]; [21],14%
same,%Inh,[20],0%
Cn1cc(-c2ccc3c(c2)CCN3C(=O)Cc2ccccc2Cl)c2c(N)ncnc21 [GSK2608885],%Inh,[1],35%
same,%Inh,[2],4%
same,%Inh,[3],65%
same,%Inh,[4],25%
same,%Inh,[5],0%
same,%Inh,[6],1%
same,%Inh,[7],0%
same,%Inh,[8],0%
same,%Inh,[9],99.8%
same,%Inh,[10],97.6%
same,%Inh,[11],0%
same,%Inh,[12],0%
same,%Inh,[13],11%
same,%Inh,[14],87%
same,%Inh,[15],25%
same,%Inh,[16],3%
same,%Inh,[17],20%
same,%Inh,[18]; [21],0%
same,%Inh,[19]; [21],8%
same,%Inh,[20],18%
O=c1cc(N2CCOCC2)nc2n(Cc3cccc(Cl)c3Cl)c(C3CC3)nn12 [GSK2358994],%Inh,[1],15%
same,%Inh,[2],0%
same,%Inh,[3],0%
same,%Inh,[4],27%
same,%Inh,[5],25%
same,%Inh,[6],14%
same,%Inh,[7],0%
same,%Inh,[8],0%
same,%Inh,[9],0%
same,%Inh,[10],8%
same,%Inh,[11],0%
same,%Inh,[12],0%
same,%Inh,[13],7%
same,%Inh,[14],11%
same,%Inh,[15],0%
same,%Inh,[16],5%
same,%Inh,[17],23%
same,%Inh,[18]; 1 µM,16%
same,%Inh,[19]; 1 µM,0%
same,%Inh,[20],0%
COc1ccc(Nc2nccc(N3CCC(NC(=O)Nc4cc(C)ccc4C)C3)n2)cc1 (stereo not drawn) [GSK1379741],%Inh,[1],0%
same,%Inh,[2],0%
same,%Inh,[3],5%
same,%Inh,[4],14%
same,%Inh,[5],0%
same,%Inh,[6],0%
same,%Inh,[7],0%
same,%Inh,[8],0%
same,%Inh,[9],4%
same,%Inh,[10],0%
same,%Inh,[11],2%
same,%Inh,[12],0%
same,%Inh,[13],0%
same,%Inh,[14],12%
same,%Inh,[15],0%
same,%Inh,[16],0%
same,%Inh,[17],14%
same,%Inh,[18]; [21],0%
same,%Inh,[19]; [21],0%
same,%Inh,[20],0%
